± gives the standard deviation of the averaged measurements.
Compound: CCOC(C)=O [ethyl acetate]
Test: control-subtracted net OSN firing rate; higher = stronger neuronal activation
Conditions: odorant dilution (vol/vol): 1/100
Protocol: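 Single sensillum recordings from olfactory sensory neurons. The neurons sit in the maxillary palp or antennal sensilla of D. melanogaster (wild type, mutants, or at1 empty-neuron lines expressing Or42a homologs or the A181D S307P mutant) and of four Scaptomyza species. Each odorant was given as a 1 s pulse from 20 µl loaded on filter paper at 1:100 vol/vol, diluted in mineral oil (γ-hexalactone in DMSO). Spikes were counted in a 0.5 s window starting 0.2 s after onset, background was subtracted, the count was doubled, and the mean solvent-control response was subtracted.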

Target	control-subtracted net OSN firing rate [spikes/s]
S. hsui pb2a-like	8 ± 5.1
S. hsui pb1b-like	-16.7 ± 9.4
S. flava pb3b-like	0.333 ± 9.7
S. pallida pb3b-like	28.7 ± 25
S. pallida pb3a-like	8.67 ± 14
Canton-S (D. melanogaster) pb3a	1.33 ± 8.4
Canton-S (D. melanogaster) pb1a	89.1 ± 27
S. hsui pb3a-like	-4.33 ± 11
S. pallida pb1b-like	-12.7 ± 9.3
Canton-S (D. melanogaster) pb1b	-7.33 ± 9.6
S. flava pb2b-like	0.333 ± 7.3
S. hsui pb2b-like	53 ± 37
S. flava pb2a-like	-1.67 ± 5.7
S. flava pb3a-like	6.67 ± 11
S. pallida pb2a-like	7.33 ± 11
Canton-S (D. melanogaster) pb2a	4.57 ± 6.5
S. pallida pb1a-like	80.3 ± 20
S. pallida pb2b-like	9.33 ± 10
S. flava pb1a-like	61.7 ± 23
Canton-S (D. melanogaster) pb2b	4 ± 6.4
S. flava pb1b-like	-6.33 ± 12
S. hsui pb1a-like	98.3 ± 21
Canton-S (D. melanogaster) pb3b	0.333 ± 9.4
S. hsui pb3b-like	-2.33 ± 2.3

From the supplement of paper PMC11482750
